Assay outcomes: PubChem BioAssay, National Center for Advancing Translational Sciences (NCATS)
Most compounds without a hit are left out; they make up all but 0.43% or so of the library.
GAA inhib = alpha-glucosidase (human) inhibition; purified human GAA, 4-MU-alpha-glucoside fluorescence; AID 1466; P10253; 0.005% of 200,000 active; Potency, µM (titrated, usually from 76.9 µM), inactives show at the top dose activity change, negative = inhibition, hits mostly inhibitors;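 further: potency means the concentration at half of the fitted maximal effect; plate controls were uninhibited enzyme wells for no effect and no-enzyme background for full effect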
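Enzyme (4 nM final) mixed with compound (up to 77 uM), then 4-MU-alpha-D-pyranoside (400 uM final) added; 20 min at room temperature, pH 5.0. Reaction stopped at pH 10, fluorescence read, AC50 derived by Hill fit.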
N370S GC = inhibitors or activators of N370S glucocerebrosidase for Gaucher disease; P04062; N370S GC spleen homogenate, 4MU-glucoside fluorescence; Potency, µM (titrated, usually from 59.4 µM), for the others: at the top dose activity change, negative = inhibition, most hits filed as inhibitors; 0.092% of 330,000 active;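 further: potency means the concentration at half of the fitted maximal effect; 0% = full enzyme activity and -100% = no enzyme basal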
aGal spleen mod = inhibits or activates alpha-galactosidase in human spleen homogenate; P06280; human spleen homogenate, 4MU-alpha-Gal fluorescence, 40 min; Potency, µM (highest dose often 80 µM), for inactives: at the top dose activity change, negative = inhibition, actives largely listed as inhibitors; 0.008% of 240,000 active;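 further: potency means the concentration at half of the fitted maximal effect; 0% = enzyme with vehicle and -100% = no enzyme basal signal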
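qHTS titration in buffer at pH 5.0. Alpha-galactosidase activity in spleen homogenate was measured via 4-methylumbelliferone release from 1 mM fluorogenic substrate after 40 min at 37C and a pH 10 stop. AC50 came from Hill fits of control-normalized data.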
GAA glycogen mod = GAA glycogen-cleavage inhibition or activation. 0.38% of 300,000 active. Potency, µM (top dose mostly 76.4 µM), without a hit: at the top dose activity change, negative = inhibition, usual class: inhibitors. recombinant GAA, glycogen substrate, Amplex Red glucose oxidase fluorescence. AID 2100. P10253;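 further: potency means the concentration at half of the fitted maximal effect; 0% = full enzyme reaction and -100% = no-enzyme basal signal; the screen sought inhibitors and activators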
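Recombinant enzyme (4 nM final) with compounds titrated up to 77 uM and bovine liver glycogen (30 ug) in citrate pH 5.0, 0.01% Tween-20, 37 C 40 min. Released glucose detected by Amplex Red/glucose oxidase (Ex 573/Em 610); AC50 from Hill fits.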
GAA spleen mod = inhibitors or activators of human alpha-glucosidase in spleen homogenate | human spleen homogenate, 4-MU-alpha-glucoside fluorescence | P10253 | Potency, µM (titrated, usually from 79.9 µM), for the others: at the highest dose activity change, negative = inhibition, most hits filed as inhibitors | 0.006% of 240,000 active;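 further: potency means the concentration at half of the fitted maximal effect; 0% = enzyme with vehicle and -100% = no enzyme basal signal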
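Compounds were titrated against alpha-glucosidase in spleen homogenate at pH 5.0, with 1 mM 4-methylumbelliferyl substrate for 40 min at 37 C. Reactions were quenched with pH 10 NaOH/glycine and fluorescence measured.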
GLA inh pH 4.5 = inhibitors of human alpha-galactosidase A at pH 4.5. P06280. purified enzyme, 4-MU-alpha-Gal fluorescence, pH 4.5. activity change, negative = inhibition, % at 105 µM. 230,000 tested, under 10 active. AID 1467;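 further: 0% = full activity with enzyme and -100% = basal without enzyme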
Target sequence (P06280 whole entry, looked up): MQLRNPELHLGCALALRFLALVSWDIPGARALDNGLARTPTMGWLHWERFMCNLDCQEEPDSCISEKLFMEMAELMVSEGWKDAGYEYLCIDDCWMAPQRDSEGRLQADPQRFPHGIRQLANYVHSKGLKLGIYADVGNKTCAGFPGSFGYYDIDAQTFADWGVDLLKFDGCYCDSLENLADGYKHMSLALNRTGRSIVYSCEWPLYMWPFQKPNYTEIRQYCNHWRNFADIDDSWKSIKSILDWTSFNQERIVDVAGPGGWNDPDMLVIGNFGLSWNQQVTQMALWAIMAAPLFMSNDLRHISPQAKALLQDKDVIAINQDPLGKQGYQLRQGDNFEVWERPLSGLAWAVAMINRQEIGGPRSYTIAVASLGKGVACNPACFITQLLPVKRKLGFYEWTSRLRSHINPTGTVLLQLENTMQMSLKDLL
Numbers without * were called inactive; ? = inconclusive; · = not tested or not shown; [ ] = remark or other dose. The call rests on the fitted dose curve; in most records, active means well fitted curve in the direction sought with a large enough effect; inconclusive means small, poorly fitted or top-dose-only effect, or another doubt; inactive means no such curve, though single readings can be large; an effect the other way counts as inactive or inconclusive.

SMILES | GAA inhib | N370S GC | aGal spleen mod | GAA glycogen mod | GAA spleen mod | GLA inh pH 4.5
Cc1ccc(CNC(=O)Cc2cccs2)cc1 | -5.3% | 4.0% | 5.0% | 2.1% | -13.2% | -12.2
O=C(COc1ccc2ccccc2c1)NNC(=O)Cc1ccccc1 | -1.3% | -14.7% | -8.4% | 9.3% | -11.6% | -1.7
COCCCNC(=S)NNC(=S)Nc1ccc(F)cc1F | 1.5% | 13.1% | 3.7% | 15.7µM* | 0.1% | -2.7
Cc1ccc(NC(=S)NNC(=O)c2nn(C)cc2Cl)cc1 | 4.8% | 9.1% | 1.5% | 14.1µM* | 1.7% | 0.7
COC(=O)Cn1c(=O)c2cccn2c2cccnc21 | · | · | · | -7.6%[76.3 µM] | · | ·
c1ccc(CNc2nc(-c3ccccc3)nc3ccccc23)cc1 | · | ? | · | -12.1%[76.3 µM] | · | ·
Cc1cccc(NC(=S)NNC(=O)c2nn(C)cc2Cl)c1 | -9.1% | 10.4% | 7.3% | ? | -2.3% | 1.1
Cn1c(=O)c2sccc2n2c(CCCC(=O)Nc3ccc(F)c(F)c3)nnc12 | · | · | · | 2µM* | · | ·
O=C(COc1ccccc1)Nc1ccc(OCc2cc(=O)n3ccsc3n2)cc1 | · | · | · | -10.1%[76.3 µM] | · | ·
CSCC[C@H](NC(=O)[C@H](Cc1c[nH]c2ccccc12)NC(=O)CCNC(=O)OC(C)(C)C)C(=O)N[C@@H](CC(=O)O)C(=O)N[C@@H](Cc1ccccc1)C(N)=O | · | -4.0% | -3.3% | · | -8.1% | ·
Cn1c(=O)c2c(nc(N/N=C/c3ccco3)n2C)n(C)c1=O | ? | 3.2% | 4.4% | 8.91µM* | -2.2% | 8.2
O=C(NC(=S)Nc1cccc2c(O)cccc12)c1ccccc1[N+](=O)[O-] | · | -8.7% | · | 10µM* | · | ·
CCCCN(CC)CCCNC(=O)Nc1sc2nc3n(c(=O)c2c1C)CCC(C)CC3 (centres undefined) | · | · | · | 10µM* | · | ·
COc1ccc(C(=O)NNC(=S)NC(=O)c2cccnc2)cc1 | 3.6% | -11.8% | 1.2% | 39.5µM* | -3.4% | -2.0
CO/N=C(\C)CCN1CCCc2nc(C)c(C)cc21 | · | 5.6%[12.8 µM] | 13.1%[17.5 µM] | · | 4.0%[17.4 µM] | ·
O=S(=O)(Nc1cc(O)cc2cccnc12)c1ccc(Br)s1 | · | -5.2% | -10.2% | · | 3.7% | ·
NNC(=O)CN1C(c2ccccc2)=Nc2ccc(Br)cc2C1c1ccccc1 (centres undefined) | -3.3% | 39.8µM* | -7.1% | -15.1% | -0.9% | 3.5
Oc1cc2c(cc1O)[C@@H](c1ccccc1)CNCC2 | 3.3%[15.4 µM] | 13.2% | 4.3% | 1.78µM* | 3.6% | 6.6
Cc1cc(C)cc(N2C(N)=NC(N)=NC2c2ccccc2F)c1 (centres undefined) | · | 15.8µM* | · | -12.1% | · | ·
Cc1[nH][nH]c(=O)c1C(c1ccc(-c2ccc(Cl)c(Cl)c2)o1)c1c(C)[nH][nH]c1=O | -3.8% | -23.3% | -6.4% | 31.6µM* | -11.2% | -2.0
COc1ccc(CNC(=O)Nc2cccs2)cc1OC | -7.5% | 3.1% | 5.3% | 10µM* | 2.1% | 1.8
Cn1c(=O)c2c(nc(N/N=C/c3cccs3)n2C)n(C)c1=O | -10.0% | -3.3% | -7.7% | ? | -7.7% | -2.9
CC(=O)OCC1OC(C#CCC2CCCCC2)C=CC1OC(C)=O (centres undefined) | · | -4.5%[12.8 µM] | -2.3%[17.5 µM] | · | -0.3%[17.4 µM] | ·
COc1ccc(S(=O)(=O)c2c(C)c(NS(=O)(=O)c3ccccc3)cc(C)c2O)cc1 | -1.9% | 10.8% | -1.2% | ? | -4.1% | -0.8
CC(=O)N1c2ccccc2CC1C(=O)NCc1cccc(Cl)c1 (centres undefined) | · | · | · | 12.6%[76.3 µM] | · | ·
O=c1[nH]c(CN2CCN(c3ccccc3O)CC2)nc2ccccc12 | ? | -7.9% | 7.3% | 7.94µM* | 1.6% | -2.3
Cc1[nH][nH]c(=O)c1C(c1ccc(-c2ccc(F)cc2)o1)c1c(C)[nH][nH]c1=O | 4.5% | -16.0% | 6.1% | ? | 12.1% | -5.5
N#C/C(=C\c1ccc(O)c(O)c1)S(=O)(=O)c1ccccc1 | -6.6% | -17.0% | 2.8% | 7.08µM* | -6.6% | -21.7
N#C/C(=C/c1ccc(F)cc1)S(=O)(=O)c1ccccc1 | · | -16.7% | 15.9% | -4.5% | 6.2% | -4.4
Cc1ccc(C(C(=O)NC(C)(C)C)N(Cc2ccco2)C(=O)Cn2nnc(-c3cccs3)n2)cc1 (centres undefined) | -3.8% | 4.5% | 9.5% | 6.4% | 4.3% | -2.5
